Bioassay records from PubChem BioAssay.
BRCA1 expr act: qHTS Assay to Identify Small Molecule Activators of BRCA1 Expression | MCF7-BRCA1-FFLuc reporter, luminescence, 48 h; response scale: scaled: vehicle 0%, 10 µM genistein 100% | Potency, µM (highest dose often 46.1 µM), for the others: at the top dose activation, most hits filed as activators | hit rate 1.1% among 380,000 | AID 624202, 2012; also: potency is read from the fitted curve at half-maximal effect; nearly all actives have a fitted effect of over 80% in size
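Luminescence from a BRCA1-driven firefly luciferase in MCF7 cells was read after 48 h compound exposure at 37 C. Data normalized against DMSO and a 10microM genistein activation control, then curve-fitted across the titration.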
p53 reactivator: qHTS assay for re-activators of p53 using a Luc reporter; hit rate 0.063% among 320,000; Potency, µM (series often up to 92.2 µM), inactives show at the highest dose activity change, positive = activation, usual class: activators; AID 504706, 2011; H1299 p53-A138V BP100-luciferase reporter, luminescence, 24 h; also: potency is read from the fitted curve at half-maximal effect; % of control where 0% means no effect; nearly all actives have a fitted effect of over 45% in size
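H1299 (p53-null), stable ts p53-A138V + BP100-Luc; 1000 cells/well, Opti-MEM/10% FBS; cpd 4 pt, 1:5; 24 h, 37 deg C, 5% CO2; detection reagent 10 min RT; luminescence.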
Anesthetic bind: qHTS Assay for Identification of Novel General Anesthetics. apoferritin/1-aminoanthracene competitive binding, fluorescence. Potency, µM (highest dose often 77.5 µM), without a hit: top-dose activity change, negative = displacement, usual class: inhibitors. hit rate 0.074% among 350,000; also: potency is read from the fitted curve at half-maximal effect; % is scaled to controls: 0 for no effect and ±100 for the full control effect; nearly all actives have a fitted effect of over 20% in size
Target sequence (P02791 2-175 limits assumed): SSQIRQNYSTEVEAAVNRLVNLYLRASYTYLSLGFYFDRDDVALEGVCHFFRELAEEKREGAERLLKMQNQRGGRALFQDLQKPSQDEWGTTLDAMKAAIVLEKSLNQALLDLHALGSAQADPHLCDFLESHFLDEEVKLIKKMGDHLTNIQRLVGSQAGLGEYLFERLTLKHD
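Read-out: endpoint 1-AMA fluorescence, excitation 380 nm and emission 535 nm, after compounds sit 10 min at room temperature with 10 uM horse-spleen apoferritin in 50% saturated 1-AMA/PBS. Values come from four-parameter Hill fits.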
miR-21 act: qHTS Assay for Modulators of miRNAs and/orActivators of miR-21. Potency, µM (top dose mostly 38.3 µM), for inactives: top-dose activity change, positive = activation, most hits filed as activators. 340,000 tested, under 10 active. HeLa miR-21 FLuc reporter, luciferase, 48 h. AID 2288, 2010;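 also: % of control where 0% means no effect; miR-21 action dims this reporter so a rising signal means less miR-21 action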
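Compounds were titrated across several concentrations (up to approximately 40 uM) and incubated 48 hours with HeLa miR-21-FLuc reporter cells (miR-21 target sequence downstream of FLuc, endogenous miR-21). Readout was firefly luciferase luminescence after lytic detection reagent.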
Numbers without * were called inactive; ? = inconclusive; nt = not tested or not shown. An excerpt weighted towards active compounds, which were near 1.1% of everything screened. Calls follow the shape of the dose curve; as a rule, active = well fitted curve in the direction sought with a large enough effect; inconclusive = small, poorly fitted or top-dose-only effect, or another doubt; inactive = no such curve, though single readings can be large; an effect the other way counts as inactive or inconclusive.

SMILES	BRCA1 expr act	p53 reactivator	Anesthetic bind	miR-21 act
CCNc1nc(N)c(C(=O)c2ccc(Cl)s2)s1	5.01µM*	?	-23.1%	-40.2%
C/C(=N\NC(=O)C1CC1)c1ccc(C)c(C)c1	10µM*	11.7%	-3.9%	-28.5%
COc1ccc(C(=O)Nc2c(N)nc[nH]c2=O)cc1	1.7%	nt	nt	nt
COc1ccc(C(CNC(=O)C2CC(=O)N(Cc3ccccc3)C2)N2CCOCC2)cc1 (stereo unspecified)	20.8%	10.8%	nt	nt
Cc1ccc(C2CCN(C(=O)Nc3ccccc3)C2)cc1 (stereo unspecified)	5.01µM*	?	-22.3%	-39.1%
Cc1ccc(N2NC(=O)/C(=C/c3ccc(-c4ccc(Cl)c(C(=O)O)c4)o3)C2=O)cc1	4.9%	2.7%	-6.6%	-0.3%
O=C(NC1CCc2ccccc21)c1cc(COc2cncc(Cl)c2)on1 (stereo unspecified)	83.7%	-4.1%	44.7µM*	0.3%
CC(C)(C)c1ccc(/C=C/C(=O)N2CCCCC2)cc1	7.08µM*	18.3%	?	-52.8%
CCOC(=O)c1ccc(NC(=O)c2c(N)n(Cc3ccccc3)c(=O)[nH]c2=O)cc1	-3.4%	nt	nt	nt
Cc1ccccc1S(=O)(=O)Nc1nc2ccccc2nc1N1CCc2ccccc2C1	-36.5%	28.2µM*	0.3%	-14.4%
Cc1cc(CNC(=O)c2cc(COc3ccc(F)c(F)c3)on2)nn1C	8.91µM*	-14.1%	?	-47.2%
Cc1cccc(C(=O)O/N=C(\N)c2ccc(Cl)cc2)c1	-27.6%	?	3.4%	-38.9%
Cc1ccc(NC(=S)N2CCC(c3ccc(C)cc3)C2)cc1 (stereo unspecified)	11.2µM*	28.5%	-5.6%	-40.9%
CCOC(=O)c1cccc(C2=CC(=O)C[C@H](c3ccc(OC)cc3)C2)c1	11.2µM*	12.6µM*	nt	nt
C/C(=N\NC(=O)c1ccccc1)c1ccccc1Br	11.2µM*	?	4.0%	-51.1%
CCOC(=O)CC1NCCc2c1[nH]c1ccc(OC)cc21 (stereo unspecified)	-9.5%	4.6%	10.7%	3.8%
CC(C)[C@@H](CO)NC(=O)c1ccc2c3n(nc2c1)-c1ccc(Cl)cc1CO3	3.98µM*	16.8%	-13.1%	-64.2%
O=C1C=C(CCc2ccccc2)CCC1	41.0%	nt	nt	nt
COc1ccc(C(=O)NCCc2c[nH]c3ccccc23)cc1	5.62µM*	-7.0%	-4.2%	-62.5%
Cc1ccc(S(=O)(=O)CNC(=S)c2cccc(C)c2)cc1	2.7%	0.9%	28.2µM*	-2.2%
CCCCc1nc2cc(C(=O)N3CCCC3)ccc2o1	8.91µM*	10.3%	-14.5%	-34.6%
CC(=O)c1ccc(N2Cc3ccccc3C2=NC(=O)c2cccs2)cc1	?	60.2%	-1.9%	-11.8%
COc1cccc(CNC(=O)c2cc3c(=O)oc4ccc(C)cc4c3s2)c1	4.3%	nt	-11.9%	-0.5%
COC(=O)COc1ccc(S(=O)(=O)NCCC2=CCCCC2)cc1C	-4.9%	-1.9%	5.62µM*	-7.5%
CCOC(=O)c1c(NC(=O)/C=C/c2ccc(C)o2)sc(C)c1C	-81.5%	-5.8%	-10.4%	-7.0%
SMILES	BRCA1 expr act	p53 reactivator	Anesthetic bind	miR-21 act
O=c1oc(CCCO)cc2ccc(Br)cc12	12.0%	5.9%	nt	nt
CC(C)Cc1ccc(/C=C/C(=O)N2CCCCC2)cc1	12.6µM*	14.0%	?	-55.6%
O=C(/C=C/c1ccc(Br)cc1)NC1CCCCCC1	?	10.4%	-15.5%	-28.1%
CCOc1ccc(NC(=O)CNC(=O)Cc2ccccc2)cc1	0.0%	3.9%	-8.8%	-1.2%
CCCn1nc2cc(C(=O)NCCc3cccs3)ccc2c1OCC	11.2µM*	1.5%	0.7%	-45.7%
Cc1cc(/C(N)=N/OC(=O)c2ccc(Cl)cc2)no1	7.94µM*	14.5%	-16.9%	-61.6%
CN(C(=O)CSc1ncnc2sccc12)C1CCCCC1	3.98µM*	?	nt	nt
CC(Sc1ncnc2sc(-c3ccccc3)cc12)C(N)=O (stereo unspecified)	10µM*	-7.5%	-1.1%	-2.6%
O=C(Cc1ccc(Cl)cc1)Nc1ccc(Br)cn1	12.6µM*	12.1%	2.0%	-31.4%
Cn1/c(=N/NC(=O)c2ccccc2Br)sc2ccccc21	10µM*	3.7%	-12.8%	-51.9%
CCOC(=O)c1sc2ncn(CC(=O)Nc3ccc(N(C)C)cc3)c(=O)c2c1C	7.5%	nt	-4.3%	4.6%
O=C(C1CCCN(S(=O)(=O)c2cccc3nsnc23)C1)N1CCN(c2ccccc2F)CC1 (stereo unspecified)	-7.3%	nt	-6.0%	3.4%
CCOC(=O)c1ccc(N2Cc3ccccc3C2=NC(=O)c2cccs2)cc1	10µM*	?	-15.9%	-72.4%
O=C(CCN1C(=O)/C(=C/c2ccccc2Cl)SC1=S)N1CCCC1	0.4%	-32.3%	-4.7%	-1.3%
CCCNC(=O)CN1C(=O)COc2ccc(S(=O)(=O)N3CCCC3)cc21	-11.8%	nt	-4.9%	-0.5%
CCc1ccc(NC(=O)CC2C(=O)N(c3ccc(Cl)cc3)C(=O)N2Cc2cccs2)cc1 (stereo unspecified)	nt	nt	1.9%	-0.4%
COc1c(C)cccc1C(=O)Nc1ccc(N2CCOCC2)c(Cl)c1	2.51µM*	?	-11.4%	-55.4%
CN(C)c1ccc(-c2cc(NCc3ccccc3)ncn2)cc1	nt	nt	-1.2%	nt
O=C(CCn1cccn1)N1CCCC(N2CCN(c3cccc(C(F)(F)F)c3)CC2)C1 (stereo unspecified)	-13.2%	-7.8%	-9.8%	9.2%
Cc1ccc(NC(=O)CCOc2ccccc2)cc1	7.08µM*	?	1.0%	-67.2%
O=C(Cc1ccccc1)Nc1ccc(NC(=O)c2ccccc2)nc1	12.6µM*	14.5%	-6.6%	-39.2%
COCCNC(=O)c1ccc2c3n(nc2c1)-c1ccc(Cl)cc1CO3	?	5.8%	-3.0%	-57.4%
O=C(/C=C/c1ccccc1)N1CCCN(C(=O)/C=C/c2ccccc2)CC1	3.1%	-3.6%	-14.6%	-12.5%
Cc1ccc(S(=O)(=O)CNC(=S)c2ccc3ccccc3c2)cc1	26.6%	6.2%	25.1µM*	-6.0%
COc1ccccc1C(=O)O/N=C(\N)c1ccc(Cl)cc1	-40.9%	15.7%	4.7%	-49.8%
SMILES	BRCA1 expr act	p53 reactivator	Anesthetic bind	miR-21 act
O=C(NCCc1ccc(Cl)cc1)c1cnc2n(c1=O)CCS2	?	?	-10.2%	-39.9%
c1ccc(-c2ccc(-n3ccnc3)cc2)cc1	10µM*	?	-18.1%	-35.2%
CCCCC[C@H](C)N1C[C@@H](COCc2ccccc2)Oc2cc(N3CCC[C@@H]3COC)ccc2S1(=O)=O	-9.6%	nt	nt	nt
C[C@@H](CO)NC(=O)c1ccc2c3n(nc2c1)-c1ccc(Cl)cc1CO3	?	21.3%	3.9%	-34.6%
Cn1c(/C(C#N)=C/c2ccncc2)nc2ccccc21	-20.4%	22.8%	-3.6%	-7.7%
O=C(COC(=O)c1cccc(O)c1)c1ccccc1	?	8.7%	nt	nt
CC(=O)c1cccc(NC(=O)c2ccc(OC3CSC3)cc2)c1	28.2%	2.6%	-11.0%	-16.3%
CSCc1ccc(C(=O)Nc2cccc(C)c2C)cc1	11.2µM*	?	2.0%	-57.9%
O=C(COc1ccc(Cl)cc1Cl)Nc1ccc(Cl)cn1	11.2µM*	32.6%	-8.8%	-19.4%
